Where “and” joins values, the source holds several entries; their conditions need not be identical. Equal entries are not always repeated. Inconclusive results are not listed. Entries that show only a call come without a potency. Where a structure was tested more than once in an assay, its records may differ in their call. Calls of active or inactive are those of the source. Unless noted, calls come from the whole dose curve.
Columns and labels:
[1] = Nuclear factor erythroid 2-related factor 2/antioxidant responsive element (Nrf2/ARE) small molecule agonists: qHTS cell viability counter screen in human keratinocytes (AID 1919968; active = well fitted curve in the direction sought with a large enough effect in the repeat runs; an effect the other way counts as inactive or inconclusive; note: nearly all actives have a fitted effect of over 55% in size; note: potency is the fitted concentration of half-maximal effect)
Procedure, shortened: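 Viability counter-screen: KeratinoSens reporter cells, DMSO-delivered compounds, 23 h at 37 C, CellTiter-Fluor fluorescence.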

[2] = molecular target: Gonadotropin-releasing hormone receptor (Homo sapiens) (UniProt P30968); test: Human gonadotropin-releasing hormone receptor (GnRHR) small molecule agonists, calcium flux assay in GnRHR-HEK293 cells (AID 1920063); note: nearly all actives have a fitted effect of over 35% in size
Gonadotropin-releasing hormone receptor (Homo sapiens), sequence (P30968 whole entry, looked up): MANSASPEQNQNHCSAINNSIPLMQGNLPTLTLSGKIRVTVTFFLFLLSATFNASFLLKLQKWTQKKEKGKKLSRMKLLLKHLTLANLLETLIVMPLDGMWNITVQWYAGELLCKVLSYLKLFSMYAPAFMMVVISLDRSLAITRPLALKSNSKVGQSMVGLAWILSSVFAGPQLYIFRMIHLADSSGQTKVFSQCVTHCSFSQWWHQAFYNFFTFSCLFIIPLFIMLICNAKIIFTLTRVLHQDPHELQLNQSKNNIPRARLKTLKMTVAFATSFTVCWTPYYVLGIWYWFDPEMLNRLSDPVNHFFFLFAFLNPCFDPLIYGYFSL
Procedure, shortened: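 Tox21-format agonist screen using human GnRHR-expressing HEK293 cells and a fluorescent calcium dye; kinetic 3-min fluorescence reading after compound addition, 15-point concentration series run in triplicate.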

[3] = molecular target: KiSS-1 receptor (Homo sapiens) (UniProt Q969F8); test: Human kisspeptin (KISS1R) small molecule agonists, calcium flux assay in KISS1R-HEK293 cells (AID 1920064; active = well fitted curve in the direction sought with a large enough effect in the repeat runs; an effect the other way counts as inactive or inconclusive)
KiSS-1 receptor (Homo sapiens), sequence (Q969F8 whole entry, looked up): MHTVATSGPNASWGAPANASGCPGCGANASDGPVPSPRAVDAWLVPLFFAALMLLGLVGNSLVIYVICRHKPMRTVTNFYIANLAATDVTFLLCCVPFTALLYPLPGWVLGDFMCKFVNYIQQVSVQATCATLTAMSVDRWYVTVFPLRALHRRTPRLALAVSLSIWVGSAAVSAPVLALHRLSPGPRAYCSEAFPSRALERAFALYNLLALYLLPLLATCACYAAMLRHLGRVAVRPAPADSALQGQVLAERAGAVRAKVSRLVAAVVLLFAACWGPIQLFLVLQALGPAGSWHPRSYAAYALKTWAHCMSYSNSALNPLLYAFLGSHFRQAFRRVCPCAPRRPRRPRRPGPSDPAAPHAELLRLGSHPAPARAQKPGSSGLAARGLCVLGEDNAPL
Procedure, shortened: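 Intracellular calcium mobilization in KISS1R-HEK293 cells was recorded by fluorescence (Ex/Em 480/540) for 3 min following compound addition to cells pre-loaded 1 h with calcium dye.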

[4] = G protein-coupled receptor (GPCR) small molecule agonists, calcium flux assay: HEK293 wild type cell line counter screen (AID 1920065)
Procedure, shortened: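 In this agonist-mode screen, ATP is the positive control and DMSO the vehicle. Cells grow 18 h before a 1 h dye incubation at 37 C; signal is taken at Ex/Em 480/540 over 3 min.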

[5] = p53 small molecule agonists, cell-based qHTS assay with human liver microsomes (AID 1963577);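 note: p53 response element beta-lactamase reporter cells with liver microsomes plus NADPH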
Procedure, shortened: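 HLM-supplemented p53RE-bla reporter assay: 16 h compound exposure at 37 C, microsomes and NADPH each 0.5 mg/mL final, read by fluorescence intensity.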

[6] = p53 small molecule agonists, cell-based qHTS assay with rat liver microsomes (AID 1963578)
Procedure, shortened: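 Quantitative HTS of the Tox21 10K library: p53RE-bla cells, rat liver microsomes plus NADPH at 0.5 mg/mL final each, 16 h at 37 C, beta-lactamase fluorescence detection.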

[7] = p53 small molecule agonists, cell-based qHTS assay with human liver microsomes: qHTS cell viability counter screen (AID 1963579); note: nearly all actives have a fitted effect of over 45% in size; note: potency is the fitted concentration of half-maximal effect
Procedure, shortened: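 Viability of p53RE-bla cells is measured as CellTiter-Glo luminescence following a 16 h, 37 C incubation with compound, liver microsomes from human donors and NADPH.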

[8] = p53 small molecule agonists, cell-based qHTS assay with rat liver microsomes: qHTS cell viability counter screen (AID 1963580); note: nearly all actives have a fitted effect of over 45% in size
Procedure, shortened: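 p53RE-bla HCT-116 cells were exposed 16 h at 37 C to compounds with rat liver microsomes (0.5 mg/mL) and NADPH (0.5 mg/mL). Viability was measured in the same wells as ATP content by CellTiter-Glo luminescence.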

[9] = p53 small molecule agonists, cell-based qHTS assay: qHTS cell viability counter screen (AID 1963581); note: nearly all actives have a fitted effect of over 45% in size; note: potency is the fitted concentration of half-maximal effect
Procedure, shortened: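 Compounds are pinned onto HCT-116 p53RE-bla cells and left 16 h at 37 C. Following the reporter FRET read, ATP is quantified by CellTiter-Glo luminescence after 30 min at room temperature.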

[10] = p53 small molecule agonists, cell-based qHTS assay (AID 1963582; active = well fitted activation curve with a large enough effect in the signal ratio in the repeat runs, not every such curve was filed as active; the % refers to the signal ratio)
Procedure, shortened: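 Agonist activity was scored from beta-lactamase FRET fluorescence in p53RE-bla cells treated 16 h at 37 C with compounds in DMSO, substrate incubation being 2 h at room temperature.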

[11] = molecular target: 5-hydroxytryptamine receptor 2A (Homo sapiens) (UniProt P28223); test: 5-hydroxytryptamine receptor 2A (HTR2A) small molecule antagonists, cell-based qHTS assay (AID 1963586); note: nearly all actives have a fitted effect of over 45% in size
5-hydroxytryptamine receptor 2A (Homo sapiens), sequence (P28223 whole entry, looked up): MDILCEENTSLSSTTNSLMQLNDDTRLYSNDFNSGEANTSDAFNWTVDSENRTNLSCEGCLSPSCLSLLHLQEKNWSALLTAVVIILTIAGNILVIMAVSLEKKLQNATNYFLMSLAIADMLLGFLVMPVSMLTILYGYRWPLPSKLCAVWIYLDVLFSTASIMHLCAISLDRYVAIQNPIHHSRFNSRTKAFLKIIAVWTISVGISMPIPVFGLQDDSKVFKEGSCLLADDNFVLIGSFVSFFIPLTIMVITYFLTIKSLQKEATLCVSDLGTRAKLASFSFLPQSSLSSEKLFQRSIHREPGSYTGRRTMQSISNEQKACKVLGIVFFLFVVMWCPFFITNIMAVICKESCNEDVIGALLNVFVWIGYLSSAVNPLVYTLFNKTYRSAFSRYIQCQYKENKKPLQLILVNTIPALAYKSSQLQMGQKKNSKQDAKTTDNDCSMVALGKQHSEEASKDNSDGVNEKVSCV
Procedure, shortened: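 Antagonist-mode intracellular calcium assay: DOI (4 nM) added after 5 min compound pre-incubation at room temperature to dye-loaded HTR2A-CHO cells. Fluorescence followed for 3 min, sampled every second.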

[12] = molecular target: 5-hydroxytryptamine receptor 2A (Homo sapiens) (UniProt P28223); test: 5-hydroxytryptamine receptor 2A (HTR2A) small molecule agonists, cell-based qHTS assay (AID 1963587); note: nearly all actives have a fitted effect of over 30% in size; note: potency is the fitted concentration of half-maximal effect
Procedure, shortened: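 CHO cells stably expressing human HTR2A, plated 18 h, loaded with calcium dye 1 h at 37 C. Agonist mode: compounds added and intracellular calcium fluorescence recorded kinetically for 2 min at 1 sec intervals.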

[13] = molecular target: Muscarinic acetylcholine receptor M1 (Homo sapiens) (UniProt P11229); test: Cholinergic receptor muscarinic 1 (CHRM1) small molecule antagonists, cell-based qHTS assay (AID 1963588); note: nearly all actives have a fitted effect of over 40% in size; note: potency is the fitted concentration of half-maximal effect
Muscarinic acetylcholine receptor M1 (Homo sapiens), sequence (P11229 whole entry, looked up): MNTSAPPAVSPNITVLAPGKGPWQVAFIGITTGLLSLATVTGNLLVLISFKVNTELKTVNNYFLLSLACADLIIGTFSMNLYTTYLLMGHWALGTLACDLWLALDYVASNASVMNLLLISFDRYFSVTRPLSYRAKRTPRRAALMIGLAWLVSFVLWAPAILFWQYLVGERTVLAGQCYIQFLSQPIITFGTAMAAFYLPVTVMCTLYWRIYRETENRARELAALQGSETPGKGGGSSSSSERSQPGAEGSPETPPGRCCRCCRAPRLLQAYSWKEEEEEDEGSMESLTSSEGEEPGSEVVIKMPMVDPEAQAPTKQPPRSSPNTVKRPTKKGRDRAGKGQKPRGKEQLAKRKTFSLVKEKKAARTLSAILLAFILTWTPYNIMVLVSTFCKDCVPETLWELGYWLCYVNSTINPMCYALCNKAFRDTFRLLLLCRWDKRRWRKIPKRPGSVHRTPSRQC
Procedure, shortened: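 CHRM1-CHO calcium-flux assay, antagonist mode. Cells were seeded 18 h, dye-loaded 1 h at 37 C and given compound for 5 min at RT, then acetylcholine was added at 50nM. FDSS fluorescence was read 3 min; 15 concentrations, three runs.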

[14] = molecular target: Muscarinic acetylcholine receptor M1 (Homo sapiens) (UniProt P11229); test: Cholinergic receptor muscarinic 1 (CHRM1) small molecule agonists, cell-based qHTS assay (AID 1963589); note: nearly all actives have a fitted effect of over 35% in size
Procedure, shortened: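 Stable CHRM1-CHO cells (human receptor) were incubated 18 h, dye-loaded for 1 h at 37 C and exposed to test compounds for agonist activity, with calcium-dependent fluorescence followed kinetically.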

[15] = cAMP Responsive Elements (CRE) small molecule antagonists, cell-based qHTS assay (AID 1963591; active = well fitted inhibition curve with a large enough effect in the signal ratio in the repeat runs, not every such curve was filed as active; the % refers to the signal ratio)
Procedure, shortened: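 qHTS in CRE-bla HEK 293T cells: compound in DMSO, then 0.25 uM NKH477 (final), 3 h at 37 °C/5% CO2; beta-lactamase FRET read-out after 2 h substrate incubation.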

[16] = molecular target: Beta-2 adrenergic receptor (Homo sapiens) (UniProt P07550); test: Adrenergic beta2 receptor (ADRB2) small molecule antagonists, cell-based qHTS assay (AID 1963592); note: series mostly up to about 92 µM; nearly all actives have a fitted effect of over 50% in size
Beta-2 adrenergic receptor (Homo sapiens), sequence (P07550 whole entry, looked up): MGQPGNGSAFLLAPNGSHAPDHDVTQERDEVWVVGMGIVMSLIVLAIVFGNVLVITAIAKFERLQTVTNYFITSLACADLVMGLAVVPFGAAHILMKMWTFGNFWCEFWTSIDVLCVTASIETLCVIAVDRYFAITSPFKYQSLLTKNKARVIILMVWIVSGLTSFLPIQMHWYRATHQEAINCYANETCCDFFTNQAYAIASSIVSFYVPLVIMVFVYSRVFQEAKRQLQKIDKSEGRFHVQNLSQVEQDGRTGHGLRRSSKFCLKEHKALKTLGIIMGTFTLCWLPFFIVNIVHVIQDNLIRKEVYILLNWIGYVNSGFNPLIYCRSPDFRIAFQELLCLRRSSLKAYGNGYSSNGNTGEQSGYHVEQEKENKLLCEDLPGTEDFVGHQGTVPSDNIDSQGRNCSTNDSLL
Procedure, shortened: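 Cells (CHO, stable ADRB2 overexpression) incubated 18-20hr at 37C; compounds added from DMSO; agonist mix (1nM isoproterenol, 100uM IBMX, 25uM Ro-20-1724) added; 0.5hr RT; d2-cAMP and anti-cAMP-cryptate added; 1hr RT; 665/615 nm read.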

[17] = molecular target: Beta-2 adrenergic receptor (Homo sapiens) (UniProt P07550); test: Adrenergic beta2 receptor (ADRB2) small molecule agonists, cell-based qHTS assay (AID 1963593);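 note: CHO cells stably overexpressing human ADRB2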
Procedure, shortened: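 CHO cells stably over-expressing ADRB2 were plated overnight at 37C, then dosed with compounds plus a stimulation mix containing 100uM IBMX and 25uM Ro-20-1724 for 0.5hr at room temperature. cAMP was measured by HTRF competition, 1hr.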

[18] = molecular target: D(2) dopamine receptor (Homo sapiens) (UniProt P14416); test: Dopamine D2 receptor (DRD2) small molecule antagonists, cell-based qHTS assay (AID 1963595; active = well fitted inhibition curve with a large enough effect in the signal ratio in the repeat runs, with a control signal flat; the % refers to the signal ratio; note: potency is the fitted concentration of half-maximal effect)
D(2) dopamine receptor (Homo sapiens), sequence (P14416 whole entry, looked up): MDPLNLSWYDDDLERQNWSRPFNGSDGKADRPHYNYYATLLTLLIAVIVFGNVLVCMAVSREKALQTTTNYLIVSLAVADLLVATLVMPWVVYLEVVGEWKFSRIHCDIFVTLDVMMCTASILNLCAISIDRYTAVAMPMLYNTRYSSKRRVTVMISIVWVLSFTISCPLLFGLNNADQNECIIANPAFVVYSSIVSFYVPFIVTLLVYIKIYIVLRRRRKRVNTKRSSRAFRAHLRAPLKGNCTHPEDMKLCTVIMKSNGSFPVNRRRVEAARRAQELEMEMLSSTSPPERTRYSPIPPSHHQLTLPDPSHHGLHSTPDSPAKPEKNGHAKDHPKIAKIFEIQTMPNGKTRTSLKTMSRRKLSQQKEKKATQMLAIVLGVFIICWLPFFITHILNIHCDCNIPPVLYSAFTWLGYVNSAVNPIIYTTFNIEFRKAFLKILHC
Procedure, shortened: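 Cells were plated and grown for 24 h at 37 °C. Ro20-1724 (0.1 mM final) went in first, then compound for 10 min. NKH477 (200 nM) with quinpirole (12 nM) followed for 30 min at RT, then HTRF detection reagents for 1 h.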

[19] = cAMP Responsive Elements (CRE) small molecule agonists, cell-based qHTS assay (AID 1963590); note: potency is the fitted concentration of half-maximal effect
Procedure, shortened: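 FRET-based beta-lactamase readout (LiveBLAzer B/G, 2 h RT) quantified CRE activation in HEK 293T CRE-bla cells after 3 h treatment with DMSO-dissolved compounds.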

[20] = molecular target: D(2) dopamine receptor (Homo sapiens) (UniProt P14416); test: Dopamine D2 receptor (DRD2) small molecule agonists, cell-based qHTS assay (AID 1963594); note: nearly all actives have a fitted effect of over 35% in size
Procedure, shortened: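 HEK293 cells stably expressing human DRD2, pre-treated with PDE inhibitor Ro20-1724 (0.1 mM final) and compound 10 min at room temperature, then stimulated with NKH477 (200nM […]) for 30 min. cAMP read by HTRF (665/620 nm).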

Row | Structure (SMILES) | Potency [1] | Potency [2] | Potency [3] | Potency [4] | Potency [5] | Potency [6] | Potency [7] | Potency [8] | Potency [9] | Potency [10] | Potency [11] | Potency [12] | Potency [13] | Potency [14] | Potency [15] | Potency [16] | Potency [17] | Potency [18] | Potency [19] | Potency [20]
1 | CCCCOCCOCCOC(C)=O | inactive | inactive | inactive | inactive | inactive | inactive | inactive | inactive | inactive | inactive | inactive | inactive | inactive | inactive | inactive | inactive | inactive | inactive |  | 
2 | CC(C)=CCl | inactive |  |  |  |  | inactive | inactive | inactive | inactive | inactive | inactive | inactive | inactive | inactive | inactive | inactive |  |  | inactive | inactive
3 | C=C(C#N)C(=O)OCC | inactive |  | inactive |  | inactive | inactive | inactive | inactive | inactive | inactive | inactive | inactive | inactive | inactive | inactive | inactive | inactive | inactive | inactive | 
4 | CCCCCCCCCCCC[N+](C)(C)Cc1ccccc1 | 23.9 µM (active) and 29.7 µM (active) and 11.9 µM (active) |  | inactive | inactive |  |  | 44.9 µM (active) and 49.7 µM (active) and 19.9 µM (active) | inactive | 49.7 µM (active) and 22.3 µM (active) |  |  | 48 µM (active) | 1.02 µM (active) and 650 nM (active) | inactive |  | inactive |  | inactive and 59.2 µM (active) and 29.8 µM (active) |  | inactive
5 | c1ccc2cc3ccccc3cc2c1 | inactive | inactive | inactive | inactive | inactive | inactive | inactive | inactive | inactive | inactive | inactive | inactive | inactive | inactive | inactive | inactive | inactive | inactive | inactive | inactive
6 | NCCOCCO | inactive | inactive | inactive | inactive | inactive | inactive | inactive | inactive | inactive | inactive | inactive |  | inactive | inactive | inactive | inactive | inactive | inactive | inactive | inactive
7 | COC(=O)c1ccc(O)cc1 | inactive | inactive | inactive | inactive | inactive | inactive | inactive | inactive | inactive | inactive |  |  |  |  | inactive | inactive | inactive | inactive | inactive | inactive
8 | CCCCCCCCC(=O)O | inactive |  | inactive | inactive |  | inactive | inactive | inactive | inactive | inactive | inactive | inactive | inactive | inactive | inactive | inactive | inactive | inactive |  | inactive
9 | Cc1ccc(C(=O)O)o1 | inactive |  | inactive | inactive |  |  | inactive |  | inactive |  | inactive | inactive | inactive | inactive | inactive | inactive | inactive | inactive | inactive | inactive
10 | O=[N+]([O-])C(CO)(CO)CO | inactive | inactive | inactive | inactive | inactive | inactive | inactive | inactive | inactive | inactive | inactive | inactive | inactive | inactive | inactive | inactive | inactive | inactive | inactive | inactive
11 | C=C[C@@]1(C)CC(=O)[C@]2(O)[C@@]3(C)[C@@H](O)CCC(C)(C)[C@@H]3[C@H](O)[C@H](OC(C)=O)[C@@]2(C)O1 | inactive |  | inactive | inactive |  | inactive | inactive | inactive | inactive | inactive | inactive | inactive |  | inactive |  |  |  | 30.6 nM (active) and 944 nM (active) | 243 nM (active) and 298 nM (active) | inactive
12 | CC(=O)O[C@]1(C(C)=O)CC[C@H]2[C@@H]3C[C@H](C)C4=CC(=O)CC[C@]4(C)[C@H]3CC[C@@]21C | inactive |  | inactive | inactive | inactive |  | inactive |  | inactive |  |  |  |  |  |  | inactive | inactive |  |  | inactive
13 | C=CCOC(=O)c1ccccc1C(=O)OCC=C | inactive | inactive | inactive | inactive | inactive | inactive | inactive | inactive | inactive | inactive | inactive |  | inactive | inactive | inactive | inactive | inactive | inactive | inactive | inactive
14 | Cc1ncc(CO)c(CO)c1O | inactive | inactive | inactive | inactive | inactive | inactive | inactive | inactive | inactive | inactive | inactive |  | inactive | inactive | inactive |  | inactive | inactive | inactive | inactive
15 | COCCCN | inactive |  | inactive |  | inactive | inactive | inactive | inactive | inactive | inactive | inactive | inactive | inactive | inactive | inactive | inactive | inactive | inactive |  | inactive
16 | CCc1ccc(CCOc2ccc(CC3SC(=O)NC3=O)cc2)nc1 (stereo unspecified) | inactive |  |  | inactive | inactive | inactive | inactive | inactive | inactive | inactive |  |  |  |  |  |  | inactive | inactive |  | inactive
